# Source: PubChem
# Rows were chosen to be rich in hits. Some 6.2% of all compounds tested hit in one or more screens of this group.
# SUMO Mot1 rescue: yeast Mot1-301 growth rescue at high temperature, primary screen, SUMOylation pathway inhibitor project, S. cerevisiae, ATP luminescence, 38.5C. 320,000 compounds, 1% hits. growth rescue, % at 18.8 µM. AID 2716, 2010. S. cerevisiae Mot1-301 growth rescue; percent above DMSO median, 100 means doubled;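 active = every valid replicate shows activation above 250% relative to neutral control wells; inactive = the rest, any valid replicate at or below 250%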;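 also: OY570 slx delta 5 strain wells were the positive control but not used for scaling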
# Cardio protect: cardioprotection against H2O2-induced cell death, primary screen, uHTS, H9c2 cells, ATPLite luminescence; H9c2 cardiomyocytes, H2O2 injury protection, 2 h; protection from H2O2 cell death, % at 20 µM; 360,000 compounds, 0.63% hits; AID 588492, 2011;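 active = compounds giving at least 50% protection of heart cells from peroxide-induced death in the single-dose screen, raw or plate-pattern-corrected value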;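 also: 0% = DMSO wells with peroxide and 100% = DMSO wells without peroxide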
# AHR act: AHR activators, primary screen, cell-based, luminescence, luciferase reporter, human. AHR-responsive luciferase reporter cells. Aryl hydrocarbon receptor (Homo sapiens), P35869. activation, % at 5 µM. 320,000 compounds, 2.5% hits; in the data active = activation above about 47%;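 also: 0% = vehicle wells and 100% = reference agonist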
# Target sequence (P35869 whole entry, looked up): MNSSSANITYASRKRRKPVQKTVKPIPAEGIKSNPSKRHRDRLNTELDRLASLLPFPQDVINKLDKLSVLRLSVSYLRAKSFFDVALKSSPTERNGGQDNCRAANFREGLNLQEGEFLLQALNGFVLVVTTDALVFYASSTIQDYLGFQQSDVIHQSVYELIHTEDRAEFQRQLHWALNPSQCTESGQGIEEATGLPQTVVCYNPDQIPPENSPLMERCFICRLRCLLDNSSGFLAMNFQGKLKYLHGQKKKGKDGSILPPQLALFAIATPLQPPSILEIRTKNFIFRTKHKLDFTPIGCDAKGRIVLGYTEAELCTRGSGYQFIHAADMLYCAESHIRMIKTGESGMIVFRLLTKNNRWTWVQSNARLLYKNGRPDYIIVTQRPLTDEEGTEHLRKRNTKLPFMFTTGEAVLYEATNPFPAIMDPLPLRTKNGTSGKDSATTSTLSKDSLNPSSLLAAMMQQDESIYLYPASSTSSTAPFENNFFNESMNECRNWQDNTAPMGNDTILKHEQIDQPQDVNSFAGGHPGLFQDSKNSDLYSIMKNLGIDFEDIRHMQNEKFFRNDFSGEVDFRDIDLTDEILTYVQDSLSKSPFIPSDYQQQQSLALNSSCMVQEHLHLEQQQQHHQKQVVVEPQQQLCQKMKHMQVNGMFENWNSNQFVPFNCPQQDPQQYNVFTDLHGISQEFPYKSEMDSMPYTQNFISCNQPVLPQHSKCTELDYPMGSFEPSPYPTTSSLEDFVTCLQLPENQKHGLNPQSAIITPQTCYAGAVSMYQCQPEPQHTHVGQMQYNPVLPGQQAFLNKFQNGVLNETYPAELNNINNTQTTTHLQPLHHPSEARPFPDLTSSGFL
# NR3A LBD binder: binders of NR3A ligand-binding domain, primary screen, biophysical, differential scanning fluorimetry, uHTS. NR3A LBD differential scanning fluorimetry, Tm shift; 0% = protein alone, 100% = glycine-bound protein. Tm shift relative to glycine control, % at 25 µM. 340,000 compounds, 2.5% hits;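 active = melting temperature shift of at least 10% of the positive control shift, at one fixed dose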
# AI-2 QS mod: Vibrio harveyi AI-2 quorum sensing modulators, primary screen, JMH597 strain, luminescence/OD600 ratio; Vibrio harveyi JMH597 AI-2 luminescence/OD600 ratio, 9 h; hits give low values; strain lacks LuxN and CqsS sensors; 0 = neutral-control median; activity change, % at 7.5 µM; 300,000 compounds, 0.4% hits; AID 2094, 2009; in the data active = activity change below about -75%, passing the limit was not always enough;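 also: luminescence divided by OD600 gain over 9 h not by final OD600 alone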
# NTR1 ag: agonists of human NTR1, primary screen, imaging, U2OS cells, beta-arrestin-GFP, high content | 330,000 compounds, 0.17% hits | activation, % at 20 µM | Neurotensin receptor type 1 (Homo sapiens), P30989 | NTR1-U2OS beta-arrestin-GFP spot imaging, agonist mode;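 active = activation at or above 40% of the spot to cytoplasm intensity ratio, with at least 20 cells analyzed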;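 also: 0% = DMSO without peptide and 100% = 100 nM NTR1 peptide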
# * marks the source's active call; other numbers are inactive results; ? = inconclusive; / = no result given.
SMILES,SUMO Mot1 rescue,Cardio protect,AHR act,NR3A LBD binder,AI-2 QS mod,NTR1 ag
Cc1ccc(OCCSc2nc(NC(C)C)nc(NC(C)C)n2)cc1,-18.1,-21.3,3.5,23.1*,27.7,23.5
CSc1nnc(-c2cc3c(s2)-c2ccccc2CC3)o1,2.7,-19.6,66.5*,-19.8,22.7,4.7
Cc1[nH]n(C(N)=S)c(=O)c1N=Nc1cc(C(F)(F)F)ccc1Cl,-11.3,-17.2,3.4,11.6*,-6.2,2.8
CCOC(=O)c1c2c3c(cccc3n(C)c1=O)C(=O)c1ccccc1-2,-9.6,75.0*,11.3,0.8,21.7,3.6
N/C(Cc1ccc(Cl)c(Cl)c1)=N\OC(=O)c1cccs1,323.5*,-20.5,-2.4,-12.1,?,5.1
Oc1ccc(N=Nc2ccccc2)cc1,111.4,-7.8,-0.8,4.9,-2.0,0.9
CCN(CC(=O)Nc1c(F)cccc1F)C(=O)CCc1nc2ccccc2c(=O)[nH]1,3.2,64.5*,-0.9,2.6,13.3,-0.6
Cc1ccc(Oc2nc(-c3ccccc3)ncc2S(C)(=O)=O)cc1,-5.2,-16.0,15.5,-0.4,7.5,2.6
O=C(CNc1ccc(Br)cc1)Nc1ccc(S(=O)(=O)N2CCCC2)cc1,-1.3,-5.9,1.0,7.1,/,11.2
Cc1nc(SCCc2nc3ccccc3[nH]2)c2oc3ccccc3c2n1,8.4,10.7,9.7,-0.6,/,0.8
CS(=O)(=O)c1cccc(C(=O)OCC(=O)Nc2ccc3c(c2)OCO3)c1,-12.3,-6.5,2.9,-0.8,/,3.2
Cc1c(NC(=O)COC(=O)CSc2ccc([N+](=O)[O-])cc2)c(=O)n(-c2ccccc2)n1C,10.5,4.4,0.4,-0.3,/,1.5
CC(Oc1ccc2cc(-c3ccccc3)c(=O)oc2c1)C(=O)NCC1CCC(C(=O)O)CC1 (centres undefined),742.7*,-3.9,0.3,-0.7,12.4,-0.3
CCOC(=O)C1(C)CCCCCN1C(=O)c1ccc(C(F)(F)F)nc1C (centres undefined),/,7.8,/,/,/,/
Cc1nn2c(-c3cccc(NC(=O)c4ccco4)c3)nnc2c2ccccc12,-7.0,80.2*,40.7,-0.8,37.0,1.5
COc1cc(N)c(Cl)cc1C(=O)OCC(=O)N1c2ccccc2NC(=O)C1(C)C,/,10.5,0.2,0.6,/,3.8
CCCC(C(=O)NC1CCCC1)N(C(=O)c1snc(C(N)=O)c1N)c1ccc(F)cc1 (centres undefined),/,-1.3,/,-2.2,-2.5,1.1
COc1cccc(-c2nnc3sc(-c4ccccn4)nn23)c1,138.5,88.0*,-15.3,-3.0,27.3,1.8
O=C(CSc1nc2ccccc2c(=O)n1-c1ccccc1)c1c[nH]c2ccccc12,-7.1,8.5,-8.9,18.2*,44.2,0.5
Cn1c(=O)c2cc(NC(=O)NCc3ccc(Cl)cc3Cl)ccc2n1Cc1ccccc1,/,-1.3,/,/,/,/
O=C1CC(NS(=O)(=O)c2ccc([N+](=O)[O-])cc2)CN1c1cccc(F)c1 (centres undefined),13.2,-5.0,4.1,3.7,4.6,-0.8
CCN(CC)c1ccc(/C=N/N2C(=O)c3ccccc3C2=O)c(O)c1,-12.6,-2.1,8.3,23.6*,13.4,2.7
O=C(NCCc1ccccc1)C1CCCN(c2cnccn2)C1 (centres undefined),/,4.8,64.0*,0.2,3.8,-0.3
O=c1[nH]c2ccccc2cc1-c1noc(-c2cccnc2)n1,-1.6,19.9,73.0*,-1.9,24.9,0.6
CSc1nc(N)nc2c1ncn2Cc1ccccc1,/,-9.7,/,0.5,/,/
c1ccc(CSc2ccc(-c3ccco3)nn2)cc1,/,-12.7,-5.7,1.9,-77.2*,-0.1
O=c1[nH]c2c(c3c1CCCC3)CCCC2,-10.8,74.4*,9.0,-0.1,12.4,1.5
